PubChem BioAssay (NCI)
About 83,000 compounds went through this panel and 20% of them were active in at least one assay; those are over-represented in the sample as a whole.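 Method: cells in 96-well plates; compound added at one concentration; 48 h incubation; percent growth measured; values under 10 scored active.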

Assays:
Test in all cases: NCI-60 one-dose screen, 48 h (100 = growth as untreated, 0 = no growth, -100 = all killed)
Details in all cases: 10 µM
NCI-H23 lung = tested on: NCI-H23 lung
NCI-H226 lung = tested on: NCI-H226 lung
NCI-H322M lung = tested on: NCI-H322M lung
HOP-62 NSCLC = tested on: HOP-62 NSCLC
NCI-H460 lung = tested on: NCI-H460 lung
NCI-H522 lung = tested on: NCI-H522 lung
A549/ATCC NSCLC = tested on: A549/ATCC NSCLC
786-0 renal = tested on: 786-0 renal
COLO 205 colon = tested on: COLO 205 colon
K-562 leukemia = tested on: K-562 leukemia
MALME-3M melanoma = tested on: MALME-3M melanoma
MDA-MB-231 breast = tested on: MDA-MB-231 breast
SF-268 CNS = tested on: SF-268 CNS
SF-295 CNS = tested on: SF-295 CNS
SF-539 CNS = tested on: SF-539 CNS
M14 melanoma = tested on: M14 melanoma
HCT-15 colon = tested on: HCT-15 colon
DU-145 prostate = tested on: DU-145 prostate
RXF 393 renal = tested on: RXF 393 renal
UACC-257 melanoma = tested on: UACC-257 melanoma

Measured: growth

CC1(O)CCC2CC3OC3(C)CCC3OC3(C)CCC1C2(C)C (stereo unspecified)
inactive: NCI-H23 lung 105% | NCI-H226 lung 108% | NCI-H322M lung 114% | HOP-62 NSCLC 98.8% | NCI-H460 lung 112% | NCI-H522 lung 98.1% | A549/ATCC NSCLC 90.7% | 786-0 renal 99.7% | COLO 205 colon 106% | K-562 leukemia 113% | MALME-3M melanoma 110% | MDA-MB-231 breast 102% | SF-268 CNS 107% | SF-295 CNS 89.6% | SF-539 CNS 119% | M14 melanoma 103% | HCT-15 colon 105%

Cc1cc2ccccc2nc1-c1ccccc1F
inactive: NCI-H23 lung 109% | NCI-H226 lung 98.9% | NCI-H322M lung 128% | HOP-62 NSCLC 94.6% | NCI-H460 lung 107% | NCI-H522 lung 122% | 786-0 renal 95.1% | COLO 205 colon 110% | DU-145 prostate 116% | K-562 leukemia 110% | MDA-MB-231 breast 112% | RXF 393 renal 99% | SF-268 CNS 101% | SF-295 CNS 107% | SF-539 CNS 107% | UACC-257 melanoma 89.6% | M14 melanoma 108% | HCT-15 colon 101%

COc1ccc(-c2nc3ncccn3c2-c2nnc(-c3ccsc3C)o2)cc1
inactive: NCI-H23 lung 80.5% | NCI-H226 lung 61.6% | NCI-H322M lung 84.4% | HOP-62 NSCLC 23.8% | NCI-H460 lung 59.9% | NCI-H522 lung 53.6% | 786-0 renal 90.9% | COLO 205 colon 110% | DU-145 prostate 88.3% | K-562 leukemia 92.2% | MALME-3M melanoma 80.8% | MDA-MB-231 breast 80.6% | RXF 393 renal 82.8% | SF-295 CNS 80.3% | SF-539 CNS 86.4% | UACC-257 melanoma 78.4% | M14 melanoma 107% | HCT-15 colon 88.9%

CC(=O)/C(=C/c1ccccc1)C(=O)CC(C)C
inactive: NCI-H23 lung 100% | NCI-H226 lung 106% | NCI-H322M lung 116% | HOP-62 NSCLC 115% | NCI-H460 lung 99.8% | NCI-H522 lung 95.2% | 786-0 renal 95.9% | COLO 205 colon 100% | DU-145 prostate 92.8% | K-562 leukemia 41.5% | MDA-MB-231 breast 119% | RXF 393 renal 103% | SF-268 CNS 95.3% | SF-295 CNS 102% | SF-539 CNS 109% | UACC-257 melanoma 89.6% | M14 melanoma 82.9% | HCT-15 colon 76.1%
